Data: the supplement of paper PMC11732987, “Enantioselective OTUD7B fragment discovery through chemoproteomics screening and high-throughput optimisation” (Communications Chemistry, 2025)
Values without a mark were called inactive.

Key:
Test in all cases: log2 ratio of Biotin-Ahx-Ub-VS probe labelling (fragment/DMSO); higher = less target engagement (more negative = stronger competition), active = hit call of the paper (q ≤ 0.05, log2 ratio ≤ -1)
Conditions in all cases: compound concentration: 200 uM; treatment time: 3 h
OTUD6B = target: T1, OTUD6B (UniProt Q8N6M0)
T1 sequence (whole entry): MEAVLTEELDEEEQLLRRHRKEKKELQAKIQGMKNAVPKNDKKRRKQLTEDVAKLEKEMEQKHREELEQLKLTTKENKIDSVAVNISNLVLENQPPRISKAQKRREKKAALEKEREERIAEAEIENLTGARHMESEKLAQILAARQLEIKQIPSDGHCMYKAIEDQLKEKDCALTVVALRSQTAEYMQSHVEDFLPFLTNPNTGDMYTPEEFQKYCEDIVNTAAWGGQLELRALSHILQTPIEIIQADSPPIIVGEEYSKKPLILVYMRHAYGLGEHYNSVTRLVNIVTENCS
Method in brief: (§1)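 Triplicate samples of HEK293T lysate, 495 µg each, received fragment at 200 µM or vehicle for 3 h, followed by Biotin-Ahx-Ub-VS (0.5 µM final) for 1 h. After NeutrAvidin enrichment of labelled DUBs and LysC/trypsin digestion, peptides were run by diaPASEF LC-MS/MS. The values are average log2 fragment/vehicle ratios from global-median-normalised Spectronaut label-free quantities, tested by unpaired t-test on proteins having ≥2 unique peptides.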

OTUD7B = target: T2, OTUD7B (UniProt Q6GQQ9)
T2 sequence (whole entry): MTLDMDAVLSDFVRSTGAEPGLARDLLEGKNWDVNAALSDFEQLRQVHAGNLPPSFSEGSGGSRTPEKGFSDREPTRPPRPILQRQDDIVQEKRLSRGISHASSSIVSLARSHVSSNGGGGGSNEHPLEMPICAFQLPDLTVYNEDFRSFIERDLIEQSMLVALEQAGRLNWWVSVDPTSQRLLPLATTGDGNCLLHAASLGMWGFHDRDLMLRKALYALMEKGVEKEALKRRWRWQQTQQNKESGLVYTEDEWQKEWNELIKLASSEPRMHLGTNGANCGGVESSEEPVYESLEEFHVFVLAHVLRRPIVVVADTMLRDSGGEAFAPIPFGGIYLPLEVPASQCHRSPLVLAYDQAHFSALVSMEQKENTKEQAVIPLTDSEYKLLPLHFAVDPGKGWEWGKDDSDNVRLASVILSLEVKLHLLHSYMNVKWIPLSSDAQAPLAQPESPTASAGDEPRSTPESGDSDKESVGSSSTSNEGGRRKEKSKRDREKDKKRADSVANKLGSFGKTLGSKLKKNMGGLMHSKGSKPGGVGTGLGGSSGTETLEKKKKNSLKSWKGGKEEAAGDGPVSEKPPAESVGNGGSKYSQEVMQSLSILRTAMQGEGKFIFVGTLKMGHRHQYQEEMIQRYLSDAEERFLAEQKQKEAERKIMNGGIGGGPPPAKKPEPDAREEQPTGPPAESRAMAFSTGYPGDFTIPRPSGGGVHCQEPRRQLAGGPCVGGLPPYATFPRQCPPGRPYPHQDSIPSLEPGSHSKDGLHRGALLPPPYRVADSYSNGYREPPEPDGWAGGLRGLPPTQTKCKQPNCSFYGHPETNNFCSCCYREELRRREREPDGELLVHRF
Method in brief: as §1

PRPF8 = PRPF8 (UniProt Q6P2Q9)
Method in brief: as §1

PSMD7 = target: T3, PSMD7 (UniProt P51665)
T3 sequence (whole entry): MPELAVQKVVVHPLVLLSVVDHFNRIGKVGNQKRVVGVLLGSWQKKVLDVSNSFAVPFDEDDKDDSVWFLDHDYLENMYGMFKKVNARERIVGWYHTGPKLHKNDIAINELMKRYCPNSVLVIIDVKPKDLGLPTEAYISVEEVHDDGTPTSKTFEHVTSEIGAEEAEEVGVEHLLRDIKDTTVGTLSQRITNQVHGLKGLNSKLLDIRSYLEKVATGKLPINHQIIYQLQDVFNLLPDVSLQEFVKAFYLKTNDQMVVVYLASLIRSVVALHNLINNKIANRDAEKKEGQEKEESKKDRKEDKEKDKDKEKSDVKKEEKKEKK
Method in brief: as §1

UCHL1 = UCHL1 (UniProt P09936)
Sequence of UCHL1 (P09936 whole entry, looked up): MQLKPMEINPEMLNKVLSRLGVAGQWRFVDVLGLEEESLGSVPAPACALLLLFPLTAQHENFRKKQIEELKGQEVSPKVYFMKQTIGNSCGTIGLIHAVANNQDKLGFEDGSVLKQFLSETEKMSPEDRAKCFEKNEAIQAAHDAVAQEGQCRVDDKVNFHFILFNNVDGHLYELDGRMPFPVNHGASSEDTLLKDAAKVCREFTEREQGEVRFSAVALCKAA
Method in brief: as §1

UCHL3 = target: T4, UCHL3 (UniProt P15374)
T4 sequence (whole entry): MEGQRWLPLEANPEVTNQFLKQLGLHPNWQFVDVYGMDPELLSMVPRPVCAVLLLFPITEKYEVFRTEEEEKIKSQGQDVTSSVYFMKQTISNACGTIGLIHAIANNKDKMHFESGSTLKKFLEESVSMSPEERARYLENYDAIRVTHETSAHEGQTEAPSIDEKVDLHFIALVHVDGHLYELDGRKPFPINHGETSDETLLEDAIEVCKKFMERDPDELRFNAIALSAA
Method in brief: as §1

UCHL5 = target: T5, UCHL5 (UniProt Q9Y5K5)
T5 sequence (whole entry): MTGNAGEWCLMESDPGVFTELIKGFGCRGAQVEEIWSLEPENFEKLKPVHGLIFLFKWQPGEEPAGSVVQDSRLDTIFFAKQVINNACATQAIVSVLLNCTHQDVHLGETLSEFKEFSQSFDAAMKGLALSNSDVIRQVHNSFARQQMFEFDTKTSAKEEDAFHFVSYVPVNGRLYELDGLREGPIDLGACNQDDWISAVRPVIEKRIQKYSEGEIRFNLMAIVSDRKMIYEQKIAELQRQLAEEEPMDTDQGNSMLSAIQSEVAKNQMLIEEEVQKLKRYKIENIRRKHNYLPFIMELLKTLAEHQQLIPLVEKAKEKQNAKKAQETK
Method in brief: as §1

USP10 = USP10 (UniProt Q14694)
Sequence of USP10 (Q14694 whole entry): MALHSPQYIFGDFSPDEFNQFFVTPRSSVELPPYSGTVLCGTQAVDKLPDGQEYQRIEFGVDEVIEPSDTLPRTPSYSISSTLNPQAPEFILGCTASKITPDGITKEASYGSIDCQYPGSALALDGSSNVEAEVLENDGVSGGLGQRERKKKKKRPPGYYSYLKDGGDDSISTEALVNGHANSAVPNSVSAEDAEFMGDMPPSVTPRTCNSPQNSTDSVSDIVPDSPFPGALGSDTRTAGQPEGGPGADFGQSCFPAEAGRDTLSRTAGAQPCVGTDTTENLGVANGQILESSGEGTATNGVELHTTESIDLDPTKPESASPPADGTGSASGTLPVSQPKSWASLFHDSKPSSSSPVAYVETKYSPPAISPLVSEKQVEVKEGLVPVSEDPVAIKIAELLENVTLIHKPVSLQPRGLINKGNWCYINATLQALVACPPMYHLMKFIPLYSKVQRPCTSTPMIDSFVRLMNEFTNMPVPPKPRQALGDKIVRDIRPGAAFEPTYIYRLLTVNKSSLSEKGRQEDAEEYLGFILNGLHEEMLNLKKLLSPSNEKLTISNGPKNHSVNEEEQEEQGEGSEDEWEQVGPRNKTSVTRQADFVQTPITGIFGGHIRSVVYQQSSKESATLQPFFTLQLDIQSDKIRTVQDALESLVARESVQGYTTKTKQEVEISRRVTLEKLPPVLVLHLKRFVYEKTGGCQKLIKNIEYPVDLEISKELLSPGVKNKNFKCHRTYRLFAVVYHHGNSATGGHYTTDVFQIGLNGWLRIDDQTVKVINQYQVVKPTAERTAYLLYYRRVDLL
Method in brief: as §1

USP15 = target: T6, USP15 (UniProt Q9Y4E8)
T6 sequence (whole entry): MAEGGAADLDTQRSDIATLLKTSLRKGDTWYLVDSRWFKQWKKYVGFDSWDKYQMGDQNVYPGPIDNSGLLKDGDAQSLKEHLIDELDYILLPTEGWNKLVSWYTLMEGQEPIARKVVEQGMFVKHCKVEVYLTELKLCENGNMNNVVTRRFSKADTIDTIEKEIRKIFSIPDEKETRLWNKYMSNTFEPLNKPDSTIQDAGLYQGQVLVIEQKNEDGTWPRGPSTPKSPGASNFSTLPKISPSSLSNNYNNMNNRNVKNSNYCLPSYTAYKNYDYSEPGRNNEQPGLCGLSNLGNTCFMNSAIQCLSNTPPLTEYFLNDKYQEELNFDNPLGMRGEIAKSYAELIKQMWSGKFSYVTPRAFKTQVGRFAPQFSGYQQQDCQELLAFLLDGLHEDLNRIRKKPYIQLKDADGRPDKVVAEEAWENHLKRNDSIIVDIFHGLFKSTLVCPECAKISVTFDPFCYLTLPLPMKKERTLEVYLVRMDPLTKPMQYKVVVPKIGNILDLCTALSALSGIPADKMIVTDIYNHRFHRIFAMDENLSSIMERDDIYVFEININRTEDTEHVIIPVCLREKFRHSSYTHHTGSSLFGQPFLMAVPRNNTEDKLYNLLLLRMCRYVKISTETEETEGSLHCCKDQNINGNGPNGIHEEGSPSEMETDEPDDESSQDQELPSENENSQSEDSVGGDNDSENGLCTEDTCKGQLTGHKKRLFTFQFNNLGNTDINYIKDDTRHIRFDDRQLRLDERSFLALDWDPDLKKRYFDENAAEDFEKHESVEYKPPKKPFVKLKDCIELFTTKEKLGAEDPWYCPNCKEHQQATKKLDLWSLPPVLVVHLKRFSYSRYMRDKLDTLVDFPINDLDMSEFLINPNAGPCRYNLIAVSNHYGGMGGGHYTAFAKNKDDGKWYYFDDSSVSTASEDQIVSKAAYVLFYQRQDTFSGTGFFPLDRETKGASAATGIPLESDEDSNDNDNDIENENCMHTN
Method in brief: as §1

USP16 = USP16 (UniProt Q9Y5T5)
Sequence of USP16 (Q9Y5T5 whole entry, looked up): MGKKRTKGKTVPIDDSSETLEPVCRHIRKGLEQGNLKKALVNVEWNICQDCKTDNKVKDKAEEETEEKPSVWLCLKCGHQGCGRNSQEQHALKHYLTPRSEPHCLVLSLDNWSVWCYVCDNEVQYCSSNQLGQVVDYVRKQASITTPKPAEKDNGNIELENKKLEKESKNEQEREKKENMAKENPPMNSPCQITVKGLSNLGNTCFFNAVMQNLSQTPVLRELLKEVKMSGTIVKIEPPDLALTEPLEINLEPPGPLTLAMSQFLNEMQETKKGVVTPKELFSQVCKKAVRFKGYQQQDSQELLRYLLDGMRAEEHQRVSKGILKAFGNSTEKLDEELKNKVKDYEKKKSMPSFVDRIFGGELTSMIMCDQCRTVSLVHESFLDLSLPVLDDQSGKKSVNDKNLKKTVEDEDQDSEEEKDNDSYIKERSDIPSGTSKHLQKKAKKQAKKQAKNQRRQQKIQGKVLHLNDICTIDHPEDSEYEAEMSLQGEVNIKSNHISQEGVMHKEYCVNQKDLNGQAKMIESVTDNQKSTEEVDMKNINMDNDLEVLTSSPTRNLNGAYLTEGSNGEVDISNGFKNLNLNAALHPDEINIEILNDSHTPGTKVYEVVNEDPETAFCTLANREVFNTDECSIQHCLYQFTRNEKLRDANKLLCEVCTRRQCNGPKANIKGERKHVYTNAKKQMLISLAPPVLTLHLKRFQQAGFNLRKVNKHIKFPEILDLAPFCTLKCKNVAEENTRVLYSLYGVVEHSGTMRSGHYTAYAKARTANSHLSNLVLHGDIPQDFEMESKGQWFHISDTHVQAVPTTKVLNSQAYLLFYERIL
Method in brief: as §1

Row | Structure (SMILES) | log2 ratio of Biotin-Ahx-Ub-VS probe labelling (OTUD6B) | log2 ratio of Biotin-Ahx-Ub-VS probe labelling (OTUD7B) | log2 ratio of Biotin-Ahx-Ub-VS probe labelling (PRPF8) | log2 ratio of Biotin-Ahx-Ub-VS probe labelling (PSMD7) | log2 ratio of Biotin-Ahx-Ub-VS probe labelling (UCHL1) | log2 ratio of Biotin-Ahx-Ub-VS probe labelling (UCHL3) | log2 ratio of Biotin-Ahx-Ub-VS probe labelling (UCHL5) | log2 ratio of Biotin-Ahx-Ub-VS probe labelling (USP10) | log2 ratio of Biotin-Ahx-Ub-VS probe labelling (USP15) | log2 ratio of Biotin-Ahx-Ub-VS probe labelling (USP16)
1 | Cl.O=C(CCl)N1CCN(Cc2ccccc2)CC1 | -0.117 | -0.1 | -0.0463 | -0.259 | -0.902 | 0.47 | -0.282 | -0.119 | -0.171 | -0.587
2 | CC(NC(=O)CCl)c1noc(Cc2ccccc2)n1 (stereo not given) | -0.409 | -0.724 | 0.0633 | -0.49 | -1.97 (active) | -0.00714 | -0.344 | 0.046 | -0.331 | -0.296
3 | Cl.O=C(CCl)N1CCCC(c2ncc[nH]2)C1 (stereo not given) | -0.0792 | -0.245 | -0.138 | -0.217 | -1.49 (active) | 0.271 | -0.164 | -0.028 | -0.0525 | -0.216
4 | CC1Cc2ccccc2N1C(=O)CCl (stereo not given) | -0.391 | -0.238 | -0.117 | -0.328 | -1.4 (active) | 0.164 | -0.572 | -0.242 | -0.382 | 0.0877
5 | Cc1ncc2c(n1)CCN(C(=O)CCl)C2 | -0.152 | -0.47 | 0.0188 | 0.0625 | -0.771 | 0.268 | 0.0568 | -0.242 | -0.636 | -0.136
6 | CS(=O)(=O)c1ccc(NC(=O)CCl)cc1 | -0.109 | -0.594 | -0.257 | 0.0407 | -1.26 (active) | 0.206 | -0.282 | -0.104 | -0.136 | -0.145
7 | Cc1cccc(NC(=O)[C@@H]2CCCN2C(=O)CCl)n1 | -0.319 | -0.29 | -0.0295 | -0.254 | -1.67 (active) | -0.737 | -0.436 | -0.09 | -0.215 | -0.0941
8 | O=C(CCl)N(C1CCCC1)C1CCS(=O)(=O)C1 (stereo not given) | -0.0743 | -0.147 | 0.17 | 0.00755 | -1.47 (active) | 0.248 | -0.176 | -0.0694 | -0.235 | -0.121
